Molecules are shown by their SMILES. The campaign covered roughly 48,000 compounds. About 13,000 (27%) showed an effect of 50% or more. This is one part of the list.

The subject of this assay is Wolbachia pipientis. The experiment in a line: Anti-Wolbachia Cell-Based Screen. Type of assay: functional. Also noted: scale not given: in the data most compounds retested in dose-response had high values. Conditions: 5 µM.
On to `COc1nc(C)c(C(=O)NCc2cc(N3CCOCC3)ncn2)s1`, for which the “Percent Effect” value amounted to -8.084%.
With `Cn1cnnc1C1CCCN(C(=O)NCc2cc[nH]n2)C1` (centres undefined), the “Percent Effect” value is reported as -3.292%.
Regarding `CC(C)c1nccn1-c1cncc(C2CCCN2Cc2cccnc2)n1` (centres undefined), the “Percent Effect” value is 151.3%.
The result for `c1cnc2nc(N3CCc4c(ncn4C4CC4)C3)ccc2n1` reads 1.111%; that for `CC(C)CCC(=O)NC(C#N)CC(C)C` (centres undefined), 5.343%; that for `COc1ccc(OCC(=O)NS(=O)(=O)c2ccc(Cl)s2)cc1`, 9.961%.
In the case of `CC(C)c1nccn1C1CCCN(C(=O)c2cnn(C)c2C2CC2)C1` (centres undefined), the “Percent Effect” value is -1.568%.
On to `COc1ccc(CN(C(=O)C2CCOCC2)c2ccncc2)cc1`, for which the “Percent Effect” value is listed as -12.74%.
Consider `OC1(CNC2CCN(Cc3ccncc3)CC2)CCc2ccccc21` (centres undefined), for which the “Percent Effect” value came out at 9.315%.
With `Cc1cc(S(=O)(=O)N2CCOCC2C#N)ccc1F` (centres undefined), the “Percent Effect” value came to -3.602%.
On to `COC1CCN(CCNC(=O)NC(C)c2ccc(F)c(F)c2)CC1` (centres undefined), for which the “Percent Effect” value is 2.95%.
The result for `Cn1ccnc1-c1noc(NCc2ccccc2)n1` reads -0.05664%; that for `O=C(CN1CCc2c(ncn2C2CC2)C1)NC1CCN(C2CC2)CC1`, 121.2%; that for `CCS(=O)(=O)N1CC[C@H]2C(=O)N(Cc3cccnc3)CCO[C@H]2C1.O=C(O)C(F)(F)F`, -12.91%.
With `COc1ncccc1CNC(=O)c1cccnc1O`, the “Percent Effect” value came to -6.886%.
Consider `Cc1cnn(Cc2cc(F)ccc2F)c1NC(=O)CNC(=O)C1CC1`, for which the “Percent Effect” value amounted to -28.4%.
As for `CCc1nc(CN2CCCN(C(=O)C3CCOC3)CC2)cs1` (centres undefined), the “Percent Effect” value is listed as 3.952%.
As for `CC1CCN(S(=O)(=O)N2CCc3c(c(C(=O)O)nn3CC3CC3)C2)CC1`, the “Percent Effect” value is -12.69%.
With `Cn1c(C2CC2)nc2cc(NC(=O)C3(O)CCCC3)ccc21`, the “Percent Effect” value was -3.273%.
For the compound `CCOCCN1CCC(c2cnccn2)CC1`, the “Percent Effect” value was 103.5%.
As to `Cc1ccc(CN2CCC3(CCN(S(=O)(=O)c4ccccc4)C3)C2)o1` (centres undefined), the “Percent Effect” value was found to be -12.36%.
With `Cc1cccc(COc2ccc(C(C)NC(=O)CNC(N)=O)cc2)c1` (centres undefined), the “Percent Effect” value was found to be 98.3%.
In the case of `Cc1ccc2cc(CNCCN3CCCC3)c(=O)[nH]c2c1`, the “Percent Effect” value is 112.1%.
Regarding `COc1ccc(F)c(CN2CCCC3(CCN(C4CCOCC4)C3)C2)c1` (centres undefined), the “Percent Effect” value worked out at -3.304%.
On to `CCN(C(=O)CSc1ccc(C(F)(F)F)cn1)C1CC1`, for which the “Percent Effect” value is on record as -14.79%.
`O=C(O)C(F)(F)F.O=C(O)C(F)(F)F.O=C1CC[C@H]2[C@H](CCN2c2ncc(F)cn2)N1c1cccnc1`: the “Percent Effect” value worked out at -9.717%.
As for `CC(=O)c1ccc(N2CCCC(CO)(CCOc3ccccc3)C2)nc1` (centres undefined), the “Percent Effect” value was 5.356%.
Take `CCc1nccn1-c1cccc(C2CCCN2S(=O)(=O)N(C)C)n1` (centres undefined): the “Percent Effect” value is reported as 103.4%.
On to `Cc1cnc(N2CCC3(CCN(Cc4csc(C)n4)C3=O)C2)nc1.O=C(O)C(F)(F)F` (centres undefined), for which the “Percent Effect” value amounted to 101.3%.
Take `Cc1cc(C(F)(F)F)nc(C2CCN(C(=O)CO)CC2)n1`: the “Percent Effect” value is listed as 124.3%.
Turning to `CCN1CCN(S(=O)(=O)c2cc(C)c(Cl)cc2Cl)CC1`, the “Percent Effect” value is reported as 18.7%.
As for `CCN(C)C(=O)c1ccnn1-c1ccc2ccccn12`, the “Percent Effect” value is on record as -2.565%.
Regarding `Cc1cc(NC(=O)N(CC2CCOC2)C2CC2)no1` (centres undefined), the “Percent Effect” value amounted to -8.865%.
Consider `CS(=O)(=O)C1CCN(S(=O)(=O)c2ccc(F)c(F)c2)C1` (centres undefined), for which the “Percent Effect” value is on record as 88%.
Turning to `O=C(O)C(F)(F)F.c1cnc(N2Cc3nccn3CC(COc3cccnc3)C2)nc1` (centres undefined), the “Percent Effect” value came out at 111.9%.
With `COc1cccc(CNCc2ccnc(N3CCOCC3)c2)c1OC`, the “Percent Effect” value is 119.8%.
The result for `Cc1cccc(CN2CCn3cc(CNC(=O)CC4CC4)nc3C2)n1` reads 3.137%; that for `Cc1cccnc1CNC(=O)NC(C)Cc1c(C)nn(C)c1C` (centres undefined), -5.579%; that for `CCn1cnnc1C1CCN(C(=O)COc2ccccc2)CC1`, 2.9%.
`CN(C(=O)c1cc(F)ccc1F)[C@@H]1CC[C@@H](O)[C@@H]1O`: the “Percent Effect” value stood at 103%.
As for `CNS(=O)(=O)c1ccsc1C(=O)OC`, the “Percent Effect” value was 1.281%.
With `Cc1cnn(CC2CN(CC(=O)N(C)Cc3ccsc3)CCO2)c1` (centres undefined), the “Percent Effect” value turned out to be 117%.
The result for `Cc1ncc(CNC(=O)c2nn(C)c3c2CS(=O)(=O)CC3)s1` reads 8.614%.
With `OC1CCN(Cc2ccc(CNc3ncc(Cl)cc3F)cc2)CC1`, the “Percent Effect” value came out at 12.54%.
The result for `COc1cc(C)nc(N2CCN(C(=O)c3ccc(Cl)o3)CC2)n1` reads 4.762%; that for `CCCS(=O)(=O)N1CCC2(CC1)CN(CC1CCOC1)c1ccccc12.O=C(O)C(F)(F)F` (centres undefined), 105.4%.
For `O=C1NC2(Nc3ncccc31)C(=O)Nc1c2ccc(Cl)c1F` (centres undefined), the “Percent Effect” value is -11.72%.
For the compound `O=C(c1cccnc1)C1CCCN(c2nnc(C3CC3)o2)C1` (centres undefined), the “Percent Effect” value was -9.968%.
For `Cc1noc(CNc2ccc(C(=O)N3CCCC(C)C3)cc2C)n1` (centres undefined), the “Percent Effect” value was determined as 71.8%.
In the case of `COc1cc(N2CC[C@H]3OCC[C@@]3(COc3nccc(C)n3)C2)ncn1`, the “Percent Effect” value was -2.077%.
For `c1ccc(Cc2noc(CN3CCCC(Cn4cncn4)C3)n2)cc1` (centres undefined) the value was 97.1%; for `Cc1noc(Cl)c1CCC(=O)N1CCC(Nc2cccnn2)CC1`, 97.17%.
`CC(=O)N1CCc2c(nc(N(C)C)nc2NC(C)Cc2cccs2)C1` (centres undefined): the “Percent Effect” value amounted to 16.87%.
The result for `O=C(c1ccco1)N1CCC(n2cc(-c3ccsc3)nn2)CC1` reads 0.1659%; that for `CC(=O)NCCNC(=O)c1sc(-c2ccc(Cl)s2)nc1C`, -4.935%.
On to `O=C(NCC(F)(F)C(F)F)c1cccnc1`, for which the “Percent Effect” value is -7.591%.
For `CCn1nc(C)c2ccn(CC(=O)NC(C)C)c(=O)c21` the value was 83.24%.
Regarding `Cc1nc(CN(CCc2ccccc2)C2CCN(C)CC2)no1`, the “Percent Effect” value was -15.44%.
For `O=C(C1CCCO1)N1CCc2ncnc(NC3CCC3)c2CC1.O=C(O)C(F)(F)F` (centres undefined), the “Percent Effect” value came to 103.9%.
Regarding `CNc1ncc(CN(C)C(=O)[C@@]23CNC[C@@H]2CN(C(=O)C2CC2)C3)cn1`, the “Percent Effect” value is given as -3.257%.
Turning to `Cc1nc2c(c(C)c1CC(=O)NCc1ccco1)c(=O)[nH]n2C`, the “Percent Effect” value is on record as 144%.
For `Cc1nc(CN2CCC3(CCCN(C(=O)c4cnccn4)C3)C2)cs1.O=C(O)C(F)(F)F` (centres undefined), the “Percent Effect” value was -5.513%.
For `Cc1cccc(CN2C(=O)CO[C@@H]3CN(Cc4nccn4C)C[C@H]32)c1.O=C(O)C(F)(F)F` the value was 6.159%; for `COCCN1CCC2(CC1)CC(c1ccccc1)C(=O)N2C` (centres undefined), -11.58%.

(Values after ChEMBL document CHEMBL3988442, “University of Dundee, Small-Polar-MMV Screening Library” (2021).)
